Measurements as given in ChEMBL document CHEMBL3988442, “University of Dundee, Small-Polar-MMV Screening Library” (2021).
For some of these results: Entries with a potency or affinity are not part of this list.

What was measured:
Design in all cases: scale not given: direction of the effect not stated beside the values
[1] = molecular target: Protein translocase subunit SecA (Escherichia coli (strain K12)) (UniProt P10408); assay: Assay to Identify E. coli SecA ATPase Inhibitors; format: functional; conditions: 30 µM
Chain of Protein translocase subunit SecA (Escherichia coli (strain K12)) (P10408 whole entry): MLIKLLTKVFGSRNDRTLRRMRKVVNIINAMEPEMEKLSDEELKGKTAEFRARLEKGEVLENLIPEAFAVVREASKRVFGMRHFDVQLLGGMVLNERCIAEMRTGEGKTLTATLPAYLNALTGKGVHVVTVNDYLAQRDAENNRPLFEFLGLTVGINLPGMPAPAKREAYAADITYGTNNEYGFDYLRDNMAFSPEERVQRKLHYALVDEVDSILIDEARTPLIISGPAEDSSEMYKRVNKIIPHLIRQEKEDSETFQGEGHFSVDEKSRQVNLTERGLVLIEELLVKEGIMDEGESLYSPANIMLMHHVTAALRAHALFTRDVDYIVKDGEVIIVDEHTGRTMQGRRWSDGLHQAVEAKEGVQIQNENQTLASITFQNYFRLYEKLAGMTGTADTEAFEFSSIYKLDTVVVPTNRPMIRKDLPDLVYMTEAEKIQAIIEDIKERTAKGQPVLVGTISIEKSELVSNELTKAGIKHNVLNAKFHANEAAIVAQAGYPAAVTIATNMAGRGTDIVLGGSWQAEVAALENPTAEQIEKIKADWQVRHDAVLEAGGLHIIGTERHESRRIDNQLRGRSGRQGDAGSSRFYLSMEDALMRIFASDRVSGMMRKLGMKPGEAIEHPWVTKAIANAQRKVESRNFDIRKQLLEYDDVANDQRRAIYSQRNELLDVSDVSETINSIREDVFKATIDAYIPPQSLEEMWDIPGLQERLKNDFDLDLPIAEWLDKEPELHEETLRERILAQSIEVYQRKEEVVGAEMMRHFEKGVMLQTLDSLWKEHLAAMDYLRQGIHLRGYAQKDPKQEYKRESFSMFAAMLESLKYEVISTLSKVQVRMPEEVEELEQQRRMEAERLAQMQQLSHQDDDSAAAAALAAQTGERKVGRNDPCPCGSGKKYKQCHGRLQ

[2] = molecular target: T1, Ubiquitin-activating enzyme e1, putative (Leishmania donovani (strain BPK282A1)) (UniProt E9BSI1); assay: Leishmania donovani Ubiquitin Activating Enzyme (LdE1); format: functional; conditions: 30 µM
T1 sequence (whole entry): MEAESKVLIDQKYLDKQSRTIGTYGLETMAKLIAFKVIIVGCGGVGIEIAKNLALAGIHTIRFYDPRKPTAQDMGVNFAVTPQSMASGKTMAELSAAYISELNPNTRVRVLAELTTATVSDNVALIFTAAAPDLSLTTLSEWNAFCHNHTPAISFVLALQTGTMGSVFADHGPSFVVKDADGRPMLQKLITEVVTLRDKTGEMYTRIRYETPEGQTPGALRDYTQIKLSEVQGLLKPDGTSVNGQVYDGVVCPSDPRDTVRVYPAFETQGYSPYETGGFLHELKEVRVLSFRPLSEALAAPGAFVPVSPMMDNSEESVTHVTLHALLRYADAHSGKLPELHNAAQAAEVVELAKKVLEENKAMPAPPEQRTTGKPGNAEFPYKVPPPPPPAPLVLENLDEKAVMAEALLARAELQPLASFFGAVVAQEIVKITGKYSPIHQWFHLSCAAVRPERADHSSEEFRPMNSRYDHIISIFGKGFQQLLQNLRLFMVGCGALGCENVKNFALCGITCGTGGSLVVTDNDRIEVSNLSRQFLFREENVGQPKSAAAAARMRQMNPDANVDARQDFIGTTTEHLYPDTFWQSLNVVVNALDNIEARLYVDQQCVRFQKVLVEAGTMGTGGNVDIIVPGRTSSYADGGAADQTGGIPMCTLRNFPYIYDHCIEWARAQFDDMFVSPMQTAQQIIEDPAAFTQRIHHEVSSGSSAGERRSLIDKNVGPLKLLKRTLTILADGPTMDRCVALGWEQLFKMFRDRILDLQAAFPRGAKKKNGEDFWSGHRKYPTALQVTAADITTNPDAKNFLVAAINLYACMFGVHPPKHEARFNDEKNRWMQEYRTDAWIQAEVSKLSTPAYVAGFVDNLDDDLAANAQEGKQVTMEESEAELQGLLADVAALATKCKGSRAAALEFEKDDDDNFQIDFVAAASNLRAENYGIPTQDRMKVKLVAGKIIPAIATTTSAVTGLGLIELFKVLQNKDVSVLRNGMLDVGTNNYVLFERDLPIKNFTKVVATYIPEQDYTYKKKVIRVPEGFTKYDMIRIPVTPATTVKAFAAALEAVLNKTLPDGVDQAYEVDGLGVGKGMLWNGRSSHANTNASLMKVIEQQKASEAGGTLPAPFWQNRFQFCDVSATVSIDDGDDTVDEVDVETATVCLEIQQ

[3] = molecular target: AMP-activated protein kinase, AMPK (Homo sapiens) (UniProt P54646+O43741+P54619+Q9UGJ0+Q9Y478+Q13131+Q9UGI9); assay: AMP-dependent Kinase enzyme assay. An in vitro enzyme assay that detects ADP turnover that is directly proportional to AMPK activity. This uses naive AMPK that is activated during the assay with MK-8722; format: functional; conditions: 30 µM
[4] = molecular target: Sialic acid-binding Ig-like lectin 9 (Homo sapiens) (UniProt Q9Y336); assay: Hs-Siglec9 ALPHAscreen SOP 20170721; conditions: 10 µM
Chain of Sialic acid-binding Ig-like lectin 9 (Homo sapiens) (Q9Y336 whole entry): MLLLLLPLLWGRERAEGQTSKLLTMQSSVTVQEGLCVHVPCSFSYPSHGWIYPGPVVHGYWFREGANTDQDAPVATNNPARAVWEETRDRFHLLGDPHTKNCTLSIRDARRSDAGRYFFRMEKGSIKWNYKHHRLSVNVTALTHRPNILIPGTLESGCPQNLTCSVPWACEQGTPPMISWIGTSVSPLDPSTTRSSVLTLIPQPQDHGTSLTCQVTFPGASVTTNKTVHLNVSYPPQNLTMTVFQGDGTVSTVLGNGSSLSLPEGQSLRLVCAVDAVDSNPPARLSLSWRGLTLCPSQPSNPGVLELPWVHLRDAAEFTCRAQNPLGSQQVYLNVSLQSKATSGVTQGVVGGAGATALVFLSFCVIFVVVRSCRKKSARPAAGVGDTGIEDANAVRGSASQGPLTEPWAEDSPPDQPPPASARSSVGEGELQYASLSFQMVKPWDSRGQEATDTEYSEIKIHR

[5] = test system: Trypanosoma cruzi; assay: Trypanosoma cruzi phosphomannomutase and mannose-1-phosphate guanylyltransferase assay; format: functional; conditions: 10 µM
[6] = molecular target: T2, Arginase-2, mitochondrial (Homo sapiens) (UniProt P78540); assay: in vitro enzyme assay to detect the production of urea directly proportional to the activity of Arginase II; format: functional; conditions: 33.3 µM; also: in the data most compounds retested in dose-response had high values
T2 sequence (whole entry): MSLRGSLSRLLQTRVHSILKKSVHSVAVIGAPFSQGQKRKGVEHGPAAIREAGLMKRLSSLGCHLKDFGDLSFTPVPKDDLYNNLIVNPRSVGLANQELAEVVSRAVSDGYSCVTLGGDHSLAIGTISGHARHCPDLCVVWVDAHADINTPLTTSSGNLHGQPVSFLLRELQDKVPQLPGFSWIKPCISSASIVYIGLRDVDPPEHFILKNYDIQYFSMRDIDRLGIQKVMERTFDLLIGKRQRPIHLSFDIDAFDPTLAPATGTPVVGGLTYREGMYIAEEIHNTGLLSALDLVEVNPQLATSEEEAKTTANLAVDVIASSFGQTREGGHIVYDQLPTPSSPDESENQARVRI

[7] = molecular target: T3, Proteasome subunit beta (Trypanosoma cruzi) (UniProt O96673); assay: Trypanosoma cruzi proteasome chymotrypsin-like activity (TcProtChymo) assay.; also: in the data most compounds retested in dose-response had high values; format: functional; conditions: 9.37 µM
T3 sequence (whole entry): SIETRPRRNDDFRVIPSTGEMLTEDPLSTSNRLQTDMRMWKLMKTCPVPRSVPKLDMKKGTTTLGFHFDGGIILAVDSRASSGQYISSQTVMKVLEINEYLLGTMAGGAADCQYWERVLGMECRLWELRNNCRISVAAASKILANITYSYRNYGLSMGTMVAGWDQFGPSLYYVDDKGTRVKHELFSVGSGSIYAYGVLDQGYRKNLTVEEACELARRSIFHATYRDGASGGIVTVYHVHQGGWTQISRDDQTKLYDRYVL

[8] = organism: Homo sapiens; assay: To identify inhibition of the IFN signalling (Jak-Stat) pathway via expression of an eGFP reporter gene under the control of an IFN-stimulated response element (ISRE) containing MxA promoter.; format: functional; conditions: 30 µM
[9] = molecular target: T4, Tyrosyl-tRNA synthetase, putative (Trypanosoma cruzi (strain CL Brener)) (UniProt Q4DSP6); assay: Trypanosoma cruzi tyrosyl tRNA synthetase (TcYRS) _High Tyrosine SOP; format: functional; conditions: 30 µM; also: in the data most compounds retested in dose-response had high values
T4 sequence (whole entry): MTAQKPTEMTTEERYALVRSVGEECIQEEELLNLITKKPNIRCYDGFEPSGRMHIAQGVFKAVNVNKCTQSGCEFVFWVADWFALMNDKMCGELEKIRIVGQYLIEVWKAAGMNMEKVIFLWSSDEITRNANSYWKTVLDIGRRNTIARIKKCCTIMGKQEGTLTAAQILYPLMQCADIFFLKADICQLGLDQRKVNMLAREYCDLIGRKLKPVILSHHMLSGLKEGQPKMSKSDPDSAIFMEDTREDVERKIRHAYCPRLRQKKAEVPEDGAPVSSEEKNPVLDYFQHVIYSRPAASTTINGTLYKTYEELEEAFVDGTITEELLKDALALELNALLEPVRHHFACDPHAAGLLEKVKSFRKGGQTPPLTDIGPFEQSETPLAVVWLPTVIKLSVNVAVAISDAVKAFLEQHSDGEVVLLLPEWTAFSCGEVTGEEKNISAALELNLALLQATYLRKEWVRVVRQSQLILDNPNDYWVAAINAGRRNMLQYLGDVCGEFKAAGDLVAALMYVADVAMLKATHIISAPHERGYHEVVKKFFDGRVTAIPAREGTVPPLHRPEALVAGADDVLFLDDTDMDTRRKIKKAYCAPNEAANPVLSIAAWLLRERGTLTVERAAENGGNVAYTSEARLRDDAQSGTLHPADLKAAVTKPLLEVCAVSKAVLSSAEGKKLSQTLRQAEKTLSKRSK

[10] = molecular target: T4, Tyrosyl-tRNA synthetase, putative (Trypanosoma cruzi (strain CL Brener)); assay: Trypanosoma cruzi tyrosyl tRNA synthetase (TcYRS) SOP; format: functional; conditions: 30 µM
[11] = molecular target: Chromo domain-containing protein 1 (Saccharomyces cerevisiae (strain ATCC 204508 / S288c) (Baker's yeast)) (UniProt P32657); assay: ScCHD-1 Enzyme Inhibition Assay; format: functional; conditions: 30 µM; also: in the data most compounds retested in dose-response had high values
Chain of Chromo domain-containing protein 1 (Saccharomyces cerevisiae (strain ATCC 204508 / S288c) (Baker's yeast)) (P32657 whole entry, the tested form may be a part): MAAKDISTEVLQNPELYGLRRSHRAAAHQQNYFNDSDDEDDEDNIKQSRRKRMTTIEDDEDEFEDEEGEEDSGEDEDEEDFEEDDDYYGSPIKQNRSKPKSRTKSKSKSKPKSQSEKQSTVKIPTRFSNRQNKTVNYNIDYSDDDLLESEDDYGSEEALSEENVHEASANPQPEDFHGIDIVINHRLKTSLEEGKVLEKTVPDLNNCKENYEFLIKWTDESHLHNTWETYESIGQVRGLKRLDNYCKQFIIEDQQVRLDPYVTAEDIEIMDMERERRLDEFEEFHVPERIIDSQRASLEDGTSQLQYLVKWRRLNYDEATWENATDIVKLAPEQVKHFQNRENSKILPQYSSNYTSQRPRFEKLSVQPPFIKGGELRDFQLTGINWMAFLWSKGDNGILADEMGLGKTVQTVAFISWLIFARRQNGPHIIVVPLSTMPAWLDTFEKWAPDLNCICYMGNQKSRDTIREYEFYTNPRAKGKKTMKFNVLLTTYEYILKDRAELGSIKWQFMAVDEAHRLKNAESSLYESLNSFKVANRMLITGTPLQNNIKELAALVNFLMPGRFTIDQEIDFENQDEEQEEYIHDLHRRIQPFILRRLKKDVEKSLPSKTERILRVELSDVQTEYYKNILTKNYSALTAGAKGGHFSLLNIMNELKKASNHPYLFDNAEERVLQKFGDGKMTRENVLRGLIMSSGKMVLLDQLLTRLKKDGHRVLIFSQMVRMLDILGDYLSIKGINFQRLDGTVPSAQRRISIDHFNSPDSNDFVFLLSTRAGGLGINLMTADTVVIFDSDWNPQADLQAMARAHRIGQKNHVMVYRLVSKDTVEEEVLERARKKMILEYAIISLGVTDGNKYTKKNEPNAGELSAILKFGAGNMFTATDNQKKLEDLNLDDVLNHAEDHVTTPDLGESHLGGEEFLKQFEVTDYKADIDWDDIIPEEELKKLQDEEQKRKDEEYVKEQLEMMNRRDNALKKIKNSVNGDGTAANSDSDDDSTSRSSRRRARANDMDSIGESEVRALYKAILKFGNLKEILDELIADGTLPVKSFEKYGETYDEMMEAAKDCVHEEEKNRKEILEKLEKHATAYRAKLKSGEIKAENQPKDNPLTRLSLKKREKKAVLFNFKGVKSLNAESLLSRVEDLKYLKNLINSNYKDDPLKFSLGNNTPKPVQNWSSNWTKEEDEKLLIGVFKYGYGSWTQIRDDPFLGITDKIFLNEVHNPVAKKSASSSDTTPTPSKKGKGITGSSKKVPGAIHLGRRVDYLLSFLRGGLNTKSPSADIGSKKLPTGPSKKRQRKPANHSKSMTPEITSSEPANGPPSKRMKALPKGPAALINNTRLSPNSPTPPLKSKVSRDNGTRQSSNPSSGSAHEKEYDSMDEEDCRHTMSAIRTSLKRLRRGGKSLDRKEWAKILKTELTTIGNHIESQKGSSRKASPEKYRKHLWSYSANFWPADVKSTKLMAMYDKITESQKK

SMILES | Percent Effect [1] [%] | Percent Effect [2] [%] | Percent Effect [3] [%] | Percent Effect [4] [%] | Percent Effect [5] [%] | Percent Effect [6] [%] | Percent Effect [7] [%] | Percent Effect [8] [%] | Percent Effect [9] [%] | Percent Effect [10] [%] | Percent Effect [11] [%]
CCCn1cc(C(=O)N(C)Cc2nc(-c3ccccn3)no2)c(C)n1 | -2.06 | 5.33 | -2.74 | 4.11 | -2.43 | 4.69 | 18.8 | 17 | 6.01 | 13.6 | -5.18
COc1cccc(CN2CCCC(Nc3cccc(F)c3)C2)c1O (configuration not stated) | -5.42 | 10.8 | -4 | 18.7 | 7.33 | 2.23 | 5.24 | 0.464 | 3.23 | 11.1 | -12.4
CC1CCCN(CCNC(=O)c2ccn(-c3ccccc3)n2)C1 (configuration not stated) | -0.427 | 18.2 | 2.11 | -6.84 | -8.05 | 4.63 | 5.07 | 16.5 | 8.74 | 12.2 | -8.6
NC(=O)COc1cccc(C(=O)N2CCCC(n3cccn3)C2)c1 (configuration not stated) | -3.05 | 13.5 | -1.18 | 4.63 | 8.45 | 1.29 | 16 | 4.13 | 4.95 | 28.1 | -6.2
CC(NC(=O)NCc1cccc(N2CCCC2=O)c1)c1ccccc1 (configuration not stated) | -2.62 | 7.79 | 4.82 | 12.6 | 3.23 | -10.7 | 7.36 | -2.7 | 1.91 | 11.8 | -21.1
Cc1n[nH]c(C2CN(C(=O)c3cnc[nH]3)CCO2)n1 (configuration not stated) | -2.98 | 7.79 | 4.4 | 7.68 | 3.62 | -1.05 | 12.8 | -9.06 | 5.71 | 21.2 | -19.1
Cn1cc(CCNC(=O)CCc2ccc3c(c2)OCO3)cn1 | -0.341 | 16.2 | 0.891 | 13.4 | -9.75 | 3.88 | 13.3 | 8.13 | 1.98 | 13.4 | -6.68
O=C(c1ccco1)N1CCCC1C1CCN(Cc2ccccc2)CC1 (configuration not stated) | -3.11 | 7.89 | 6.52 | -0.267 | -2.24 | 4.73 | 17.9 | 8.16 | 6.38 | 10.4 | -2.37
O=C(COc1cccc2c1CCC2=O)NCCSc1ccccc1 | -1.44 | 5.26 | 7.61 | -2.93 | -2.63 | 10.7 | 8.92 | 20.8 | -2.13 | 7.79 | -5.02
CC(=O)N1CCN(C)CC(COCc2ccccc2)C1 (configuration not stated) | -5.71 | 12.2 | 7.92 | 3.51 | 4.54 | -2.09 | -1.09 | 6.97 | 4.3 | 6.49 | -11.4
O=C(c1cnc(-c2cccs2)s1)N1CCCN2CCCC2C1 (configuration not stated) | -2 | 5.41 | -8.71 | -6.92 | -2.36 | -16 | 12.6 | -1.67 | 4.43 | 23.5 | -7.67
Cc1cc(C)c2nc(CN3CC[C@@H](O)C3)cc(O)c2c1 | -2.1 | 0 | 0.932 | 1.78 | -1.16 | -3.81 | 11.9 | -16.8 | 13.2 | 19.5 | -5.98
CSc1ccc(S(=O)(=O)N2CCCCC2CCNC(C)=O)cc1 (configuration not stated) | 0.287 | 11 | -3.42 | 4.24 | 1.59 | 1.6 | 14.8 | 9.17 | 7.29 | 16.1 | -5.63
CN(Cc1ccco1)C(=O)C1CSCN1C(=O)c1cccnc1 (configuration not stated) | -3.86 | 0 | 0.482 | 1.7 | 0.467 | -3.96 | 4.65 | -7.95 | -0.493 | 1.24 | -0.736
CSCCCN1CCCC1c1noc(C)n1 (configuration not stated) | -0.0492 | 13.2 | -11.1 | -5.04 | 6.39 | 8.43 | 23.7 | 19.4 | 14.2 | 21.9 | -9.94
CCc1noc(C2CCN(C(=O)CCn3nc(C)cc3C)CC2)n1 | -4.24 | 18.2 | 0.146 | 12.9 | 8.55 | -5.52 | 14.8 | -6.48 | 8.6 | 16.1 | -7.88
CCOc1nnc(CN(C)C2CCCN(c3cccnn3)C2)s1 (configuration not stated) | -2.38 | 10.5 | -2.62 | -6.38 | 7.5 | -11.8 | 17.9 | -12.4 | 7.45 | 18.2 | -4.02
